Reference: PubChem BioAssay (Tox21)
Results filed as inconclusive are left out. The source made the active and inactive calls. Calls come from the whole dose curve; as a rule, active = well fitted curve in the direction sought with a large enough effect in the repeat runs; inconclusive = weak or mixed curves; inactive = no such curve, though single readings can be large; an effect the other way counts as inactive or inconclusive.

Experiment: A CellTox Green Cytotoxicity Assay to monitor cytotoxicity in HEK293 cells - 8 hour (AID 1224884); note: nearly all actives have a fitted effect of over 35% in size
Settings: CellTox Green fluorescence; series mostly up to 76.8 µM; cytotoxicity increase: at the top concentration
Method in brief: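 Homogeneous no-lysis format: HEK293 cell suspension mixed with CellTox Green reagent, seeded, incubated 5 h at 37 C/5% CO2, then dosed by pintool with compound in DMSO.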
% is set by controls: 0 for no effect and ±100 for the full control effect.

SMILES | cytotoxicity increase
C[C@@H](O)C(=O)O | -9.8% (inactive)
Cc1ccc(C(=O)O)cc1[N+](=O)[O-] | 1.88% (inactive)
COC(C)(OC)OC | 0.288% (inactive)
CC/C(C)=N\O[Si](C)(O/N=C(\C)CC)O/N=C(\C)CC | 1.14% (inactive)
OC1OCCOC1O (centres undefined) | 2.1% (inactive)
CO/N=C(/C(=O)N[C@@H]1C(=O)N2C(C(=O)[O-])=C(C[n+]3ccn4ncccc43)CS[C@H]12)c1nsc(N)n1 | 11.3% [at 35.3 µM] (inactive)
N#Cc1ccccc1O | -17.2% (inactive)
OCC1CCC(CO)CC1 (centres undefined) | -10.8% (inactive)
CC1=C(C(=O)O)N2C(=O)[C@@H](NC(=O)[C@H](N)c3ccccc3)[C@H]2SC1 | 4.41% [at 35.3 µM] (inactive)
COc1ccc(CCO)cc1 | -12.2% (inactive)
N[C@@H](CSCCCO)C(=O)O | -2.04% [at 15.8 µM] (inactive)

Experiment: qHTS RealTime-Glo MT Cell Viability Assay in HepG2 cells - 16 hour (AID 1224885); note: nearly all actives have a fitted effect of over 50% in size
Settings: RealTime-Glo luminescence; series mostly up to 76.8 µM; activity change, negative = cytotoxic: at the top concentration
Method in brief: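 Real-time, nonlytic viability: 600 HepG2 cells/well mixed with NanoLuc enzyme plus prosubstrate; 5 h settle, compound (DMSO) added by pintool; luminescence monitored over 40 h at 37 C.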

SMILES | activity change, negative = cytotoxic
NCC1(Cc2noc(=O)[nH]2)CCCCC1 | 4.44% (inactive)
O=Cc1cc2ccccc2o1 | -0.771% (inactive)
C[C@]12CCC(=O)C=C1CC[C@H]1[C@@H]3CC[C@](O)(C(=O)CO)[C@@]3(C)C[C@H](O)[C@@]12F | -0.234% [at 35.3 µM] (inactive)
COC(=O)c1ccccc1C(=O)O | 1.66% (inactive)
OC[C@H]1O[C@@H](O[C@@H]2[C@@H](CO)O[C@](O)(CO)[C@H]2O)[C@H](O)[C@@H](O)[C@H]1O | 2.86% [at 35.3 µM] (inactive)
CCOc1cccc(N)c1 | -0.934% (inactive)
COC(=O)c1cccc(Cl)c1 | 1.04% (inactive)
CN(C)C(C)(C)CO | 1.78% (inactive)
CCCCSCCCC | 2.87% (inactive)
CCN1CCCC1CN (centres undefined) | 2.27% [at 35.3 µM] (inactive)
Cc1c(NC(=O)c2cccnc2)c(=O)n(-c2ccccc2)n1C | 0.472% [at 35.3 µM] (inactive)
Cc1cc(-c2ccccc2)nnc1NCCN1CCOCC1 | -0.769% [at 35.3 µM] (inactive)
CCOC(CN1CCN(CC(C)C(=O)c2ccccc2)CC1)c1ccccc1 (centres undefined) | 0.651% [at 15.8 µM] (inactive)
